Test results: the supplement of paper PMC10849652
The full data set covers some 7,900 targets. This sample favours those with a hit. About 0.6% of all pairs of compound and target were hits. Values without a mark were called inactive.

Legend:
Test in all cases: log2 fold change, soluble protein after heating vs DMSO (PISA); higher = thermal stabilisation; K562 cells, 10 uM, 30 min; active = over 0.2 and 3.5 SD of the protein, either way, in both replicates (recomputed)
[1] = compound: COc1cc(C(=O)O)ccc1NC(=O)[C@@H]1N[C@@H](CC(C)(C)C)[C@](C#N)(c2ccc(Cl)cc2F)[C@H]1c1cccc(Cl)c1F [idasanutlin]
How it was run: (§1)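 K562 cells (2×10^6 cells/mL) were treated with 10 μM compound for 30 min, and aliquots were heated for 3 min over 48°C-58°C. Pooled aliquots were extracted in PBS with 0.5% NP-40 at 4°C, and the supernatant after 21,000xg for 90 min was measured by TMTpro 16plex LC-MS/MS with channel sums equalised. Reported thermal stability, relative to control samples and from duplicates, is a log2 fold change.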

[2] = compound: CON(C)C(=O)N1N=C(c2cc(F)ccc2F)S[C@@]1(CCCN)c1ccccc1 [filanesib]
How it was run: as §1

[3] = compound: CS(=O)(=O)c1ccc(-c2cnc(N)c(C(=O)Nc3ccccc3)n2)cc1
How it was run: as §1

[4] = compound: COc1cc2nc(-c3cc(F)ccc3O)nc(N[C@@H]3CNC[C@H]3C(C)(C)O)c2cc1OC
How it was run: as §1

[5] = compound: CS(=O)(=O)CCNCc1ccc(-c2ccc3ncnc(Nc4ccc(OCc5cccc(F)c5)c(Cl)c4)c3c2)o1 [lapatinib]
How it was run: as §1

[6] = compound: COC1=CC=C(C=C1)CN2C=CC3=C2C=C(C=C3)C(=O)NO
How it was run: as §1

[7] = compound: CO[C@H]1C[C@@H]2CC[C@@H](C)[C@@](O)(O2)C(=O)C(=O)N2CCCC[C@H]2C(=O)O[C@H]([C@H](C)C[C@@H]2CC[C@H](n3cnnn3)[C@H](OC)C2)CC(=O)[C@H](C)/C=C(\C)[C@@H](O)[C@@H](OC)C(=O)[C@H](C)C[C@H](C)/C=C/C=C/C=C/1C [zotarolimus]
How it was run: as §1

[8] = compound: COc1cc2ncnc(Nc3ccc(F)c(Cl)c3)c2cc1OCCCN1CCOCC1 [gefitinib]
How it was run: as §1

[9] = compound: CS(=O)(=O)N1CCN(Cc2cc3nc(-c4cccc5[nH]ncc45)nc(N4CCOCC4)c3s2)CC1 [pictilisib]
How it was run: as §1

[10] = compound: C[C@@H](Oc1cc(-c2cnn(C3CCNCC3)c2)cnc1N)c1c(Cl)ccc(F)c1Cl [crizotinib]
How it was run: as §1

[11] = compound: C[C@@H]1COCCN1C2=NC(=NC(=C2)C3(CC3)S(=O)(=O)C)C4=C5C=CNC5=CC=C4
How it was run: as §1

[12] = compound: C[C@H](C1=CC=C(C=C1)C(=O)NC2=C3C=CNC3=NC=C2)N
How it was run: as §1

[13] = compound: C[C@H](Nc1ncnc2nc[nH]c12)c1cc2cccc(Cl)c2c(=O)n1-c1ccccc1 [duvelisib]
How it was run: as §1

[14] = compound: Cc1cc(Nc2cc(CN3CCOCC3)c3nc(C)c(Cc4ccc(Cl)cc4F)n3n2)n[nH]1 [gandotinib]
How it was run: as §1

[15] = compound: Cc1cc(Nc2cc(N3CCN(C)CC3)nc(Sc3ccc(NC(=O)C4CC4)cc3)n2)n[nH]1 [tozasertib]
How it was run: as §1

[16] = compound: Cc1cc(SCc2sc(-c3ccc(C(F)(F)F)cc3)nc2C)ccc1OCC(=O)O
How it was run: as §1

[17] = compound: Cc1ccc(-n2nc(C(C)(C)C)cc2NC(=O)Nc2ccc(OCCN3CCOCC3)c3ccccc23)cc1 [doramapimod]
How it was run: as §1

[18] = compound: Cc1ccc(C(=O)N(CCCN)[C@@H](c2nc3cc(Cl)ccc3c(=O)n2Cc2ccccc2)C(C)C)cc1 [ispinesib]
How it was run: as §1

[19] = compound: COc1cc(Nc2ncc3c(n2)-c2ccc(Cl)cc2C(c2c(F)cccc2OC)=NC3)ccc1C(=O)O [alisertib]
How it was run: as §1

[20] = compound: COc1cccc2cc(-c3nc([C@H]4CC[C@H](C(=O)O)CC4)n4ncnc(N)c34)[nH]c12
How it was run: as §1

UniProt Q5PRF9, sequence (Q5PRF9 whole entry, looked up): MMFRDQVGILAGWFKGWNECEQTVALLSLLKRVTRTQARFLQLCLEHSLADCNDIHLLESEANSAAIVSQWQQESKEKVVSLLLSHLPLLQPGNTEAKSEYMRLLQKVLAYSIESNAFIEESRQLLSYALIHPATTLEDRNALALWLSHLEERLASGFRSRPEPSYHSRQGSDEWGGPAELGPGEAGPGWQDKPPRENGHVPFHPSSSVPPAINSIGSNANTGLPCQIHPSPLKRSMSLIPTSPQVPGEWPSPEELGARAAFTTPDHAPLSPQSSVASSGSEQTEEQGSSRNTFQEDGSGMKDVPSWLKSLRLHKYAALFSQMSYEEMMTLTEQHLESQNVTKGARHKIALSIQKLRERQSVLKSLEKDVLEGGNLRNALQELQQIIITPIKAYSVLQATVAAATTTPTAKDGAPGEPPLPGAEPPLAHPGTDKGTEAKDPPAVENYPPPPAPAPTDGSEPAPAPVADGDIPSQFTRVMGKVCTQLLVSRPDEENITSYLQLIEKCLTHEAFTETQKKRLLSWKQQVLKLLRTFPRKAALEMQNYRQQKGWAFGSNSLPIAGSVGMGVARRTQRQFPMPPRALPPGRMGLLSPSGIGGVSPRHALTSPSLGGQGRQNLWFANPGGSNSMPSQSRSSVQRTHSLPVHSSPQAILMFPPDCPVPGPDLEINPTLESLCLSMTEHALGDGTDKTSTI
UniProt Q5VTB9, sequence (Q5VTB9 whole entry, looked up): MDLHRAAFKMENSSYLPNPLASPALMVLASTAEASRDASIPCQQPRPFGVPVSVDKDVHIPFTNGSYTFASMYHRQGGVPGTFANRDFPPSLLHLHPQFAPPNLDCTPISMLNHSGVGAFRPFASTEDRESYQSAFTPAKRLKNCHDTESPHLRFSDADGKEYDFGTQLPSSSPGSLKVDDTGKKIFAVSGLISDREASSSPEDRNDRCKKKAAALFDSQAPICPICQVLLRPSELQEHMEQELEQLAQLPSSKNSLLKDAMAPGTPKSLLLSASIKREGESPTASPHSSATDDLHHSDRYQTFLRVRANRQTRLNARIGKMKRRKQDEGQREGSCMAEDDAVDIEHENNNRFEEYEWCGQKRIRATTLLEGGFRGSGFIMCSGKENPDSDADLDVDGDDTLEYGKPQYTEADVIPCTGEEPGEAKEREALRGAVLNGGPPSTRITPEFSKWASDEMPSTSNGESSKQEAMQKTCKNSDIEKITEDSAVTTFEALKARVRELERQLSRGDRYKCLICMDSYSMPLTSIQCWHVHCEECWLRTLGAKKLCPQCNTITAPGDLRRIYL
UniProt Q5T8P6, sequence (Q5T8P6 whole entry, looked up): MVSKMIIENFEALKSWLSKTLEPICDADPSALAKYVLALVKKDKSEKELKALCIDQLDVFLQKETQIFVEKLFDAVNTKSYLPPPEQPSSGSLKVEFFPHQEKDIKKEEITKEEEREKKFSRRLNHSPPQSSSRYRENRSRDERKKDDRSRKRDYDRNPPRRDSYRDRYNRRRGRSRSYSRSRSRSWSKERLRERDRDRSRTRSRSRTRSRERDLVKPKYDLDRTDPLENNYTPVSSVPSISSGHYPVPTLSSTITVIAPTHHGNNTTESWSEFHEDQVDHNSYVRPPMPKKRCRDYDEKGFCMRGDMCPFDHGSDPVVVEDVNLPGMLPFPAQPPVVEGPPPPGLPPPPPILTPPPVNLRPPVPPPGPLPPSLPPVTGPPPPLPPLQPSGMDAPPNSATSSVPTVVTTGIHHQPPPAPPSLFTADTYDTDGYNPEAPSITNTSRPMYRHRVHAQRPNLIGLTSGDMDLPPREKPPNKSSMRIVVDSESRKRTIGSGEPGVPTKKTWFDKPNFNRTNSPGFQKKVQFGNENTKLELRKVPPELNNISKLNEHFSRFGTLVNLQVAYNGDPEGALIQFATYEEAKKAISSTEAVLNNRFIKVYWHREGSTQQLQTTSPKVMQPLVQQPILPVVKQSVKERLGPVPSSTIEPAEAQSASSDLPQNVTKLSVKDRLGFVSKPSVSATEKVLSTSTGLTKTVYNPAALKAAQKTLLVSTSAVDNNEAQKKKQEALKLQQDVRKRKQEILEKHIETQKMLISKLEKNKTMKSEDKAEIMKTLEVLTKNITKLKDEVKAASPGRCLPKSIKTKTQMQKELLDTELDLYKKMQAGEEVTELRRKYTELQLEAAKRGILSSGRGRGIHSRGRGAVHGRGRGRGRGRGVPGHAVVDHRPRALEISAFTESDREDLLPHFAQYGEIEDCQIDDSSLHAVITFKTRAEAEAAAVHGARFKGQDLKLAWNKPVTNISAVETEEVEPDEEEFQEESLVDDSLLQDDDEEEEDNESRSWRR
UniProt O95716, sequence (O95716 whole entry, looked up): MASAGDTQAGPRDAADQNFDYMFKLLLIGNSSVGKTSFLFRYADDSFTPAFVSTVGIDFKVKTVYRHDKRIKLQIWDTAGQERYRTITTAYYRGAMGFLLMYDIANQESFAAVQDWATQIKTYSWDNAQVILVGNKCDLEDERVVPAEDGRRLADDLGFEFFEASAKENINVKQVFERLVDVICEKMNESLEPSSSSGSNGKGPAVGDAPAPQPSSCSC
UniProt P60602, sequence (P60602 whole entry, looked up): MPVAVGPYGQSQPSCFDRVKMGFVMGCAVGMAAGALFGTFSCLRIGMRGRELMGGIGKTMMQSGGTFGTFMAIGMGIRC
UniProt Q9H4P4, sequence (Q9H4P4 whole entry, looked up): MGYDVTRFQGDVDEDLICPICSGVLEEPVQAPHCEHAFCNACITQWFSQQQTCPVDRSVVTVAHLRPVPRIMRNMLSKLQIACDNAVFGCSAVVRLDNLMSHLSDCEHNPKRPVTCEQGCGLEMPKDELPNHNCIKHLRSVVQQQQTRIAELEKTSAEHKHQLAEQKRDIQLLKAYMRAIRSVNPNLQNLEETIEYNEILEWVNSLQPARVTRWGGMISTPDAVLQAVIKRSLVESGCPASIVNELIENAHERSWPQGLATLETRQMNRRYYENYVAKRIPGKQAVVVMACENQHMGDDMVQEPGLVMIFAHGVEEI

Row | Target | log2 fold change [1] | log2 fold change [2] | log2 fold change [3] | log2 fold change [4] | log2 fold change [5] | log2 fold change [6] | log2 fold change [7] | log2 fold change [8] | log2 fold change [9] | log2 fold change [10] | log2 fold change [11] | log2 fold change [12] | log2 fold change [13] | log2 fold change [14] | log2 fold change [15] | log2 fold change [16] | log2 fold change [17] | log2 fold change [18] | log2 fold change [19] | log2 fold change [20]
1 | RNF41 (UniProt Q9H4P4) | -0.031 |  |  |  |  |  |  |  |  |  |  |  |  |  |  |  |  |  |  | 
2 | RBM26 isoform 3 (UniProt Q5T8P6) | 0.167 | 0.004 | 0.066 |  |  |  |  |  |  |  |  |  |  |  |  |  |  |  |  | 
3 | RNF220 isoform 3 (UniProt Q5VTB9) | 0.073 |  |  | -0.153 | 0.261 |  |  |  |  |  |  |  |  |  |  |  |  |  |  | 
4 | SAMD4B (UniProt Q5PRF9) |  | 0.139 | -0.102 | 0.14 | -0.036 | 0.075 | 0.072 | 0.146 | -0.044 | -0.527 (active) | -0.036 | 0.009 | -0.067 | -0.135 | -0.154 | 0.029 | 0.073 | -0.082 |  | 
5 | ROMO1 (UniProt P60602) | 0.044 | -0.024 | 0.023 | -0.024 | -0.079 |  | -0.069 | 0.034 | 0.035 |  | 0.121 | 0.064 | 0.117 | -0.033 | -0.003 | -0.059 |  | -0.061 | 0.005 | 0.033
6 | SEPTIN5 (UniProt G3XAH0) | 0.027 | -0.044 | -0.042 | 0.011 | 0.094 |  | 0.045 | -0.057 | 0.051 |  | 0.087 | -0.089 | -0.032 | -0.153 | -0.028 | -0.036 |  | -0.017 | 0.003 | 0.036
7 | RAB3D (UniProt O95716) | 0.026 |  |  | 0.002 | 0.002 |  | -0.08 | 0.243 | -0.153 |  |  | -0.031 | -0.106 | 0.083 | 0.021 | -0.115 |  | 0.2 | 0.007 | -0.07
